From PubChem BioAssay
A selection: hits, their analogues and other compounds. The true share with any hit is near 2%.
M4 ag: agonists of human muscarinic M4 receptor (CHRM4). P08173. CHO-K1 hM4/Gqi5, Fluo-8 calcium fluorescence; vehicle 0%, full acetylcholine response 100%. activation, % at 3 µM. 360,000 compounds, 0.14% hits. AID 624127;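 active = activation above the run mean over all test wells plus 3 SD, cut at about 32% in these data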;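 also: peak over basal fluorescence ratio per well then scaled between controls; 0% = DMSO wells and 100% = acetylcholine at EC100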
Target sequence (P08173 whole entry, looked up): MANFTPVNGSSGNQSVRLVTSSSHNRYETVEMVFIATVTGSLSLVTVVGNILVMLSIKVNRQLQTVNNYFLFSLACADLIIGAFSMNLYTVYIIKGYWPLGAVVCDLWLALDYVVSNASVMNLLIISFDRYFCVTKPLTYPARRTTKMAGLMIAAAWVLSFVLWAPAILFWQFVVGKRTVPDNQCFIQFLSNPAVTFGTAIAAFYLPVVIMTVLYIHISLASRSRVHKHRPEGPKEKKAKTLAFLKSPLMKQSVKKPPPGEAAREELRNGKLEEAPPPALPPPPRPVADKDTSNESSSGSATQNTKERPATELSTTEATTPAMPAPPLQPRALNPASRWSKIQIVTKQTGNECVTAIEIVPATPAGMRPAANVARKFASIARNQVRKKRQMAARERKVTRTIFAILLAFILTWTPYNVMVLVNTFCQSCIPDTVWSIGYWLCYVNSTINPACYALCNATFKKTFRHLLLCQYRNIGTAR
M1 ag parental: counter-screen for M1 agonists: effect in parental CHO-K1 cells; Fluo-8 calcium fluorescence; scaled to maximal ATP response, vehicle zero; activation, % at 3 µM; 360,000 compounds, 0.48% hits; in the data active = activation above about 15%;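 also: untransfected CHO-K1 host cells lacking M1 receptor as counterscreen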
M4 PAM: potentiates acetylcholine response at human M4 receptor; P08173; CHO-K1 hM4/Gqi5, Fluo-8 calcium fluorescence, ACh EC20; 0% = ACh EC20, 100% = maximal ACh; activation, % at 3 µM; 360,000 compounds, 0.4% hits; AID 624126;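 active = activation above its plate's cutoff, the mean activation of sample wells plus 3 SD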
CHRM4 antagonist: blocks acetylcholine activation of human M4 receptor. P08173. CHO-hM4 cells, ACh EC80, Fluo-8 calcium fluorescence. inhibition, % at 3 µM. 360,000 compounds, 0.73% hits;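 active = inhibition above its plate's cutoff, the mean inhibition of sample wells plus 3 SD, cut at about 27% in these data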;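 also: 0% = acetylcholine EC80 with DMSO and 100% = DMSO without agonist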
CHO-K1 Ca antag: nonselective inhibitor or artifact in parental CHO-K1 cells | ATP-induced calcium, Fluo-8 fluorescence | inhibition, % at 3 µM | 360,000 compounds, 0.6% hits;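 active = inhibition above a per-plate cutoff, the plate's mean sample inhibition plus 3 SD, cut at about 24% in these data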;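 also: 0% = DMSO plus EC80 ATP and 100% = DMSO alone without ATP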
M1 PAM parental: counter-screen for M1 PAMs: effect in parental CHO-K1 cells | ATP EC20, Fluo-8 calcium fluorescence; 0% at ATP EC20, 100% at ATP max | 360,000 compounds, 0.02% hits | activation, % at 3 µM;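 active = activation above the run cutoff, the mean activation of all test compounds plus 3 SD, cut at about 40% in these data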;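 also: peak over basal fluorescence ratio in a 140 s read after ATP addition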
Active calls of the source: *.

SMILES	M4 ag	M1 ag parental	M4 PAM	CHRM4 antagonist	CHO-K1 Ca antag	M1 PAM parental
Cc1c(C(=O)OCC(=O)NCCN2C(=O)CSC2=O)cccc1[N+](=O)[O-]	4	0	1	7	30*	-19
CCc1ccccc1NC(=O)CNC(=O)CCNC(=O)Nc1ccccc1	1	1	4	12	-8	10
COc1ccc(C(=O)NCc2cccs2)cc1S(=O)(=O)N1CCOCC1	0	1	3	-8	-6	-1
CCOc1ccc(NC(=O)CSC2=NN3CCCC(=O)N=C3S2)cc1	1	1	5	1	-8	-1
CCCn1c(N)cc(=O)n(C)c1=O	1	0	-4	5	-6	2
COc1c(O)cc2c(c1O)[C@@H]1OC(CO)C(O)C(O)[C@H]1OC2=O (some centres undefined)	1	0	-1	-2	-4	20
COc1ccc(-c2noc(CCCC(=O)N3CCN(c4cc(C)ccc4C)CC3)n2)cc1	8	3	-11	2	-10	-2
S=c1[nH]nc(-c2ccncc2)n1/N=C/C(Cl)=C\c1ccccc1	5	1	26*	-16	-15	8
Fc1ccc(CN2C3=NCCN3c3ccccc32)cc1	1	2	-20	-8	-9	14
Cc1ccc(-n2c(C)nn(CCOc3ccccc3)c2=O)cc1	2	1	5	-8	-5	13
Cc1cc2nc(CN(C)Cc3c(C(=O)N(C)C)nc4ccc(Cl)cn34)[nH]c2cc1C	2	1	-6	2	-4	1
COc1ccccc1NC(=O)c1ccc(NC(=O)COC(=O)C2CCCCC2)cc1	10	19*	-6	-5	7	7
COc1cccc(C(=O)N(CN2CCCC2=O)c2ccccc2OC)c1	0	0	11	11	28*	-8
CCCn1nnc2c(=O)oc3ccccc3c21	0	0	2	-5	-15	23
CCOC(=O)C1=C[C@@H](C(C)(C)C)N(S(=O)(=O)c2ccc(C)cc2)[C@H]1c1ccc(F)cc1	-1	0	-13	6	8	15
COc1ccc(C(CNC(=O)c2ccc(NS(=O)(=O)c3ccc(F)c(C)c3)cc2)N2CCCC2)cc1 (centres undefined)	2	1	-13	28*	-7	17
Cc1ccccc1N(CC(=O)N/N=C/c1ccc(Cl)cc1)C(=O)c1ccccc1	0	0	4	-4	26*	-7
O=C1C=CC(=Nc2cccc3c2C(=O)c2ccccc2-3)O1	67*	10	1	15	-3	17
CS(=O)(=O)c1ccc(C(=O)OCC(=O)N2CCOCC2)cc1[N+](=O)[O-]	0	0	-1	9	15	-12
Cc1ccc(-c2nc(SCC(N)=O)c(C#N)c3c2CCCC3)cc1	-3	0	12	-3	30*	-3
CC1CN(C)C(C)CC1OC(=O)C(c1ccccc1)c1ccccc1 (centres undefined)	1	1	-15	61*	-12	18
c1ccc(CNc2nc(NCCOc3ccccc3)c3sccc3n2)cc1	58*	35*	-16	54*	28*	-9
CC(=O)Nc1ccc(OCC(O)Cn2c3ccccc3c3ccccc32)cc1 (centres undefined)	11	2	16	0	7	7
O=C(c1cc(Cl)ccc1O)N1CCN(S(=O)(=O)c2cccs2)CC1	3	1	3	-3	10	-8
O=C(CN1C(=O)COc2ccccc21)NCc1ccc(C(=O)O)cc1	2	0	10	28*	-1	10
SMILES	M4 ag	M1 ag parental	M4 PAM	CHRM4 antagonist	CHO-K1 Ca antag	M1 PAM parental
CC(/C=N/NC(=O)COc1ccccc1C)=N\NC(=O)COc1ccccc1C	1	0	-4	5	3	-9
COc1ccc(C(=O)Nc2cccc([N+](=O)[O-])c2)cc1Br	1	1	0	-4	0	13
COc1ccc(/C=N/NC(=O)c2ccoc2C)cc1O	3	0	32*	9	-10	23
COc1cccc2sc(Nc3nc(-c4ccccn4)cs3)nc12	9	4	-9	37*	23	-7
Cc1cccc(OCc2nnc(SCC(=O)c3c(N)n(C4CC4)c(=O)[nH]c3=O)o2)c1	1	0	19	-11	-4	-2
CCN(CC(=O)N1CCOCC1)S(=O)(=O)c1cc(Cl)ccc1Cl	0	0	-2	3	6	-23
O=C(CSc1ncccn1)c1ccccc1Br	1	0	-5	-6	27*	-6
O=C(c1ccc(C#CC2(O)CCCCC2)cc1)N1CCN(C(c2ccccc2)c2ccccc2)CC1	2	0	-25	35*	-27	18
CCN1CCN(c2ccc(NC(=O)COc3ccc(Cl)cc3C)cc2)CC1	4	2	-16	28*	-11	0
O=C(CSc1ccc(-c2nc3ccccc3[nH]2)cn1)Nc1ccc(S(=O)(=O)NC2CC2)cc1	9	2	-21	31*	-1	25
O=C(CSc1nnc(C2CC2)n1CC1CCCO1)Nc1ccc(Cl)cc1 (centres undefined)	1	0	-1	-1	-8	15
S=C(c1ccccc1)N1CCCc2ccccc21	-3	0	38*	-12	-2	9
Cc1noc(C)c1NC(=O)Nc1ccc2c(c1)C(=O)N([C@H](C)CO)C[C@@H](C)[C@@H](CN(C)S(=O)(=O)c1cn(C)cn1)OCCCC[C@H](C)O2	1	0	-2	-3	26*	10
COc1ccccc1/C=C/CN1CCCC(CCC(=O)NCc2ccc(F)c(F)c2)C1 (centres undefined)	3	1	-13	-6	-8	17
O=C(O)Cn1c(C(F)(F)F)nc2ccccc21	1	0	20	32*	-6	-3
CC(C)C[C@@H](CO)N(Cc1ccccc1)S(=O)(=O)N(Cc1ccccc1)[C@@H](CO)CC(C)C	10	0	-14	26	3	5
O=C(Cc1ccccc1F)c1ccc(O)cc1O	2	19*	-3	2	8	6
C[N+](C)(C)CCNC(=O)c1ccccc1	1	-1	23*	-7	5	-13
CCOc1ccc(N(C(C)C(=O)N/N=C(\C)c2cccc(NC(=O)c3ccccc3)c2)S(C)(=O)=O)cc1 (centres undefined)	7	3	-2	-15	-18	26
